Compounds without any hit were thinned out: in the full panel of roughly 79,000, 15% have a hit. Unmarked numbers belong to inactive results. The source made the active and inactive calls. Rule as the data show it: active = growth inhibition above about 70%; inactive = the rest.

Experiment [1] in a line: NCI Yeast Anticancer Drug Screen. Data for the rad50 strain (AID 155).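 Also: 0% = growth of vehicle-only cultures of the same strain.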 Conditions: S. cerevisiae rad50 strain growth inhibition, active compounds read high. The method, boiled down: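 Relative growth inhibition (compound vs vehicle) was measured in yeast with a defined repair-gene alteration.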
A short description of experiment [2]: NCI Yeast Anticancer Drug Screen. Data for the mec2-1 strain (AID 157). Conditions: S. cerevisiae mec2-1 strain, active compounds read high. In short, it runs like this: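 Using mec2-1 yeast: add compound, measure growth, express inhibition versus vehicle-treated cultures.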
The nature of experiment [3]: NCI Yeast Anticancer Drug Screen. Data for the sgs1 mgt1 strain (AID 161).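 Also: 0% = growth of cultures given vehicle only.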 Conditions: S. cerevisiae sgs1 mgt1 strain, active compounds read high. In short, it runs like this: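 This yeast growth screen uses a strain with defined DNA-repair lesions; compound-treated growth is compared with vehicle-treated growth.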
A short description of experiment [4]: NCI Yeast Anticancer Drug Screen. Data for the cln2 rad14 strain (AID 165).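 Also: 0% = growth equal to vehicle treated cultures.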 Conditions: S. cerevisiae cln2 rad14 strain, active compounds read high. In short, it runs like this:
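Yeast strain cln2 rad14, bearing defects in cell cycle control and DNA repair, serves as the test system; values reflect growth inhibition compared with vehicle.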

Experiment [5] is described as follows: NCI Yeast Anticancer Drug Screen. Data for the bub3 strain (AID 167). Conditions: S. cerevisiae bub3 mutant strain, active compounds read high. In short, it runs like this: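 Screening used yeast with an engineered genetic alteration affecting cell cycle control. Compound-exposed cultures were compared with vehicle cultures, and reduced growth was taken as inhibition.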

A short description of experiment [6]: NCI Yeast Anticancer Drug Screen. Data for the mlh1 rad18 strain (AID 175). Conditions: S. cerevisiae mlh1 rad18 strain growth inhibition, active compounds read high. In short, it runs like this:
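Steps: expose repair-defective yeast to compound; measure growth; express inhibition against vehicle-treated controls.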

The mark [7] stands for this setting: at 5.0 µM (retest, dose inferred, filed as 0.5).
Setting [8] is: at 50.0 µM (retest, dose inferred, filed as 5.0).

As for `CN(C)CCN(C)CC(C)(C)C(=O)/C=C/c1ccc(Cl)c(Cl)c1`, the growth inhibition was 13% in experiment [1] (setting [7]); 99% (active) in experiment [1] (setting [8]); 96.8% (active) in experiment [1] (at 50.0 µM); 4% in experiment [2] (setting [7]); 99% (active) in experiment [2] (setting [8]); 78.1% (active) in experiment [2] (at 50.0 µM). Moreover, the growth inhibition in experiment [3] (setting [7]) is 6%; in experiment [3] (setting [8]), 99% (active); in experiment [3] (at 50.0 µM), 56.2%; in experiment [4] (setting [7]) it was -3%; in experiment [4] (setting [8]), 98% (active); in experiment [4] (at 50.0 µM), 8.2%. For the same molecule, the growth inhibition is 6% in experiment [5] (setting [7]); 99% (active) in experiment [5] (setting [8]); 92.5% (active) in experiment [5] (at 50.0 µM); 8% in experiment [6] (setting [7]); 99% (active) in experiment [6] (setting [8]); 70.5% (active) in experiment [6] (at 50.0 µM).
As to `S=C1SCN(Cc2cccs2)CN1Cc1cccs1`, the growth inhibition in experiment [1] (setting [7]) is 58%; in experiment [1] (setting [8]), 95% (active); in experiment [1] (at 50.0 µM), 71.2% (active); in experiment [2] (setting [7]) it was 42%; in experiment [2] (setting [8]), 96% (active); in experiment [2] (at 50.0 µM) it was 71.5% (active). Besides, the growth inhibition in experiment [3] (setting [7]) is 55%; in experiment [3] (setting [8]), 99% (active); in experiment [3] (at 50.0 µM), 77.7% (active); in experiment [4] (setting [7]) it was 23%; in experiment [4] (setting [8]), 73% (active); in experiment [4] (at 50.0 µM), 30.4%. The growth inhibition in experiment [5] (setting [7]) was 37%; in experiment [5] (setting [8]), 91% (active); in experiment [5] (at 50.0 µM), 80.7% (active); in experiment [6] (setting [7]), 63%; in experiment [6] (setting [8]) it was 96% (active); in experiment [6] (at 50.0 µM) it was 74.7% (active).
Take `Cc1ccc(NC(=S)C#N)cc1Cl`: the growth inhibition is 46% in experiment [1] (setting [7]); 44% in experiment [1] (setting [8]); 56.7% in experiment [1] (at 50.0 µM); 34% in experiment [2] (setting [7]); 44% in experiment [2] (setting [8]); 43.4% in experiment [2] (at 50.0 µM). The growth inhibition in experiment [3] (setting [7]) was 41%; in experiment [3] (setting [8]), 60%; in experiment [3] (at 50.0 µM), 77.3% (active); in experiment [4] (setting [7]), 37%; in experiment [4] (setting [8]) it was 40%; in experiment [4] (at 50.0 µM), 46.1%. In addition, the growth inhibition in experiment [5] (setting [7]) is 46%; in experiment [5] (setting [8]) it was 45%; in experiment [5] (at 50.0 µM) it was 69.9%; in experiment [6] (setting [7]), 45%; in experiment [6] (setting [8]) it was 53%; in experiment [6] (at 50.0 µM), 4.7%.
For `CCCCOS(=O)(=O)c1ccccc1`, the growth inhibition in experiment [1] (setting [7]) is 7%; in experiment [1] (setting [8]), -25%; in experiment [1] (at 50.0 µM), -6%; in experiment [2] (setting [7]) it was 10%; in experiment [2] (setting [8]), 1%; in experiment [2] (at 50.0 µM) it was -2.6%. Moreover, the growth inhibition in experiment [3] (setting [7]) was 0%; in experiment [3] (setting [8]), 1%; in experiment [3] (at 50.0 µM), 8.95%; in experiment [4] (setting [7]) it was 5%; in experiment [4] (setting [8]) it was 0%; in experiment [4] (at 50.0 µM), -23.1%. Further, the growth inhibition in experiment [5] (setting [7]) is -23%; in experiment [5] (setting [8]), -6%; in experiment [5] (at 50.0 µM) it was 0.8%; in experiment [6] (setting [7]), 3%; in experiment [6] (setting [8]), 1%; in experiment [6] (at 50.0 µM), 14.2%.
For the molecule `CCCCCCCCCCCC[n+]1ccc2ccccc2c1`, the growth inhibition in experiment [1] (setting [7]) is 97% (active); in experiment [1] (setting [8]), 99% (active); in experiment [1] (at 50.0 µM), 99.6% (active); in experiment [2] (setting [7]), 99% (active); in experiment [2] (setting [8]), 100% (active); in experiment [2] (at 50.0 µM) it was 99.7% (active). In addition, the growth inhibition in experiment [3] (setting [7]) was 98% (active); in experiment [3] (setting [8]), 99% (active); in experiment [3] (at 50.0 µM), 99.2% (active); in experiment [4] (setting [7]), 98% (active); in experiment [4] (setting [8]), 100% (active); in experiment [4] (at 50.0 µM), 98.1% (active). Moreover, the growth inhibition is 99% (active) in experiment [5] (setting [7]); 99% (active) in experiment [5] (setting [8]); 99.5% (active) in experiment [5] (at 50.0 µM); 98% (active) in experiment [6] (setting [7]); 100% (active) in experiment [6] (setting [8]); 99.5% (active) in experiment [6] (at 50.0 µM).
With `CCC[CH2][Sn]1([CH2]CCC)[O]C2C(CO)OC(n3ccc(N)nc3=O)C2[O]1` (centres undefined), the growth inhibition in experiment [1] (setting [7]) was 46%; in experiment [1] (setting [8]), 97% (active); in experiment [1] (at 50.0 µM), 86.8% (active); in experiment [2] (setting [7]) it was 48%; in experiment [2] (setting [8]) it was 98% (active); in experiment [2] (at 50.0 µM) it was 89.7% (active). The growth inhibition is 83% (active) in experiment [3] (setting [7]); 99% (active) in experiment [3] (setting [8]); 88.5% (active) in experiment [3] (at 50.0 µM); 71% (active) in experiment [4] (setting [7]); 99% (active) in experiment [4] (setting [8]); 83.6% (active) in experiment [4] (at 50.0 µM). The growth inhibition in experiment [5] (setting [7]) was 89% (active); in experiment [5] (setting [8]) it was 99% (active); in experiment [5] (at 50.0 µM), 87.3% (active); in experiment [6] (setting [7]) it was 26%; in experiment [6] (setting [8]), 96% (active); in experiment [6] (at 50.0 µM), 84.2% (active).
With `O=C(O)c1ccc2c(c1)C(=O)c1ccccc1C2=O`, the growth inhibition in experiment [1] (setting [7]) was -1%; in experiment [1] (setting [8]) it was 33%; in experiment [1] (at 50.0 µM), 95.9% (active); in experiment [2] (setting [7]), -1%; in experiment [2] (setting [8]), 28%; in experiment [2] (at 50.0 µM) it was 99.3% (active). The growth inhibition was 3% in experiment [3] (setting [7]); 26% in experiment [3] (setting [8]); 91.2% (active) in experiment [3] (at 50.0 µM); -1% in experiment [4] (setting [7]); 30% in experiment [4] (setting [8]); 14.2% in experiment [4] (at 50.0 µM). Besides, the growth inhibition in experiment [5] (setting [7]) was 1%; in experiment [5] (setting [8]), 31%; in experiment [5] (at 50.0 µM), 98.7% (active); in experiment [6] (setting [7]), -2%; in experiment [6] (setting [8]), 41%; in experiment [6] (at 50.0 µM) it was 96.5% (active).
Consider `Nc1cccc2cccc([N+](=O)[O-])c12`, for which the growth inhibition in experiment [1] (setting [7]) is -142%; in experiment [1] (setting [8]) it was -39%; in experiment [1] (at 50.0 µM), 10.8%; in experiment [2] (setting [7]) it was -47%; in experiment [2] (setting [8]), -40%; in experiment [2] (at 50.0 µM), 11.4%. The growth inhibition was -52% in experiment [3] (setting [7]); 1% in experiment [3] (setting [8]); 16% in experiment [3] (at 50.0 µM); -63% in experiment [4] (setting [7]); -10% in experiment [4] (setting [8]); 62% in experiment [4] (at 50.0 µM). For the same molecule, the growth inhibition in experiment [5] (setting [7]) was -74%; in experiment [5] (setting [8]), -86%; in experiment [5] (at 50.0 µM), -19.9%; in experiment [6] (setting [7]), -130%; in experiment [6] (setting [8]), -68%; in experiment [6] (at 50.0 µM) it was 21.4%.
In the case of `COC1=CC(=O)c2c(O)c3c(c(O)c2C1=O)CC(C)(O)OC3` (centres undefined), the growth inhibition in experiment [1] (setting [7]) was 87% (active); in experiment [1] (setting [8]), 92% (active); in experiment [1] (at 50.0 µM), 78% (active); in experiment [2] (setting [7]) it was 62%; in experiment [2] (setting [8]), 87% (active); in experiment [2] (at 50.0 µM) it was 68.8%. Further, the growth inhibition in experiment [3] (setting [7]) is 89% (active); in experiment [3] (setting [8]), 92% (active); in experiment [3] (at 50.0 µM), 80.2% (active); in experiment [5] (setting [7]) it was 51%; in experiment [5] (setting [8]) it was 73% (active); in experiment [5] (at 50.0 µM) it was 74.6% (active). Also, the growth inhibition is 89% (active) in experiment [6] (setting [7]), 97% (active) in experiment [6] (setting [8]) and 82.7% (active) in experiment [6] (at 50.0 µM).
In the case of `COc1cc(/C=C/c2ccnc3ccccc23)cc(OC)c1OC`, the growth inhibition was 30% in experiment [1] (setting [7]); 59% in experiment [1] (setting [8]); 43.4% in experiment [1] (at 50.0 µM); 34% in experiment [2] (setting [7]); 68% in experiment [2] (setting [8]); 79.3% (active) in experiment [2] (at 50.0 µM). Moreover, the growth inhibition was 14% in experiment [3] (setting [7]); 93% (active) in experiment [3] (setting [8]); 88.2% (active) in experiment [3] (at 50.0 µM); 25% in experiment [4] (setting [7]); 45% in experiment [4] (setting [8]); 65.3% in experiment [4] (at 50.0 µM). Also, the growth inhibition is 45% in experiment [6] (setting [7]), 81% (active) in experiment [6] (setting [8]) and 22.2% in experiment [6] (at 50.0 µM).

The values above are taken from PubChem BioAssay (NCI).
